# Compounds with a hit are over-represented: about 4% of the library has one in this group of screens.
# Mtb betalactam – beta-lactam sensitization of Mtb H37Rv; M. tuberculosis H37Rv growth with meropenem, percent inhibition; inhibition, % at 25 µM; 330,000 compounds, 0.27% hits; call rule not given here;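 note: growth measured after seven days incubation then overnight dye step; 0% = bacteria only wells and 100% = bacteria with antibiotic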
# GDH-TPI inh – inhibits GDH-TPI coupling enzymes, artifact for Mtb FBA screen. inhibition, % at 4.8 µM. 360,000 compounds, 1.2% hits. GDH-TPI coupled enzyme counterscreen, NADH absorbance;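 note: 0% = DMSO wells and 100% = wells lacking the enzyme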
# Mtb FBA inh – Mtb fructose-bisphosphate aldolase inhibition | purified M. tuberculosis FBA, fluorescence read-out | inhibition, % at 1 µM | 360,000 compounds, 2.3% hits; in the data active = inhibition above about 27%;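 note: 0% = vehicle and 100% = reference inhibitor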
# Target sequence (P9WQA3 whole entry, looked up): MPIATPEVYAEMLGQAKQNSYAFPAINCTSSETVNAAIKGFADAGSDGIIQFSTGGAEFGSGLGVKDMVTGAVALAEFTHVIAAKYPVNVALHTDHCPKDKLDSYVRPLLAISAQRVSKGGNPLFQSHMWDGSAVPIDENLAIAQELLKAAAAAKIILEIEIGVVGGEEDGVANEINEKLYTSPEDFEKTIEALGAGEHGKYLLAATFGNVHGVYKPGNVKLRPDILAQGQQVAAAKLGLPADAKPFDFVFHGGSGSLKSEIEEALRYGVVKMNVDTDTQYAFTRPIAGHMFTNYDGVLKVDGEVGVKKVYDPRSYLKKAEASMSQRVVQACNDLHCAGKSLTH
# CCHF vOTU inh – blocks the CCHF virus ovarian tumor domain protease; CCHFV vOTU protease, Pep-AMC fluorescence; inhibition, % at 11.5 µM; 370,000 compounds, 0.55% hits; AID 651958; note: 0% = vehicle wells with enzyme and 100% = no enzyme wells
# MazEF act – increases E. coli MazEF RNase cleavage of RNA | P0AE70 | FAM/BHQ RNA-DNA oligo cleavage fluorescence, 5 h | activation, % at 20 µM | 350,000 compounds, 0.32% hits | AID 504720; in the data active = activation above about 50%
# Target sequence (P0AE70 whole entry, looked up): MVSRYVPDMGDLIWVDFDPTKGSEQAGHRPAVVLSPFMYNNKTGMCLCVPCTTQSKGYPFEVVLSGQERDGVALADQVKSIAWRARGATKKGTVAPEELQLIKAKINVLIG
# Starred values were filed as active, the others as inactive; ? = inconclusive; . = no result given; + = active, no number. Cut-off read from the data, not from the text of the source, unless noted: active = inhibition above about 30%; inactive = the rest.
SMILES,Mtb betalactam,GDH-TPI inh,Mtb FBA inh,CCHF vOTU inh,MazEF act
COC(=O)c1ccc(S(=O)(=O)N2CCCCCC2)cc1,-5.8,46.6*,-5.4,-11.5,1.3
O=C(N[C@H](C(=O)N1CCC[C@H]1C(=O)NCCc1ccccc1Cl)c1ccccc1)c1cccs1,.,.,.,17.1,.
Cc1cc(C(=O)N/N=C/c2c(C)n(C)c3ccccc23)n[nH]1,-0.1,56.8*,0.1,10.4,7.1
O=C(O)CC1S/C(=N/N=C/c2ccc([N+](=O)[O-])cc2)N(c2ccc(O)cc2)C1=O (centres undefined),-2.6,18.9,-4.4,16.3,4.1
COc1cc(NC(=O)C2CCN(c3nnc(-n4cccc4)s3)CC2)cc(OC)c1,.,.,.,-1.0,.
Cc1c(CC(=O)N[C@@H](C)C(=O)O)c(=O)oc2cc3c(cc12)CCC(C)(C)O3,10.4,26.4,+,-164.1,1.7
COc1ccc(-c2cc3nc4n(c(=O)c3s2)CCCCC4)cc1,4.7,24.1,+,-43.9,5.1
CC(C)(C)NC(=O)c1cc2c(ccc3ccccc32)oc1=O,7.9,4.9,79.6*,-35.4,6.9
Cc1ccc(-c2cc(-c3ccccc3Cl)c(C#N)c(N)n2)o1,38.0,-1.0,16.1,-12.9,5.5
COC(=O)c1ccc(/C=N/NC(=O)c2ccc3nc[nH]c3c2)cc1,17.5,26.5,-2.4,17.4,6.1
CC(C)C(=O)Nc1nc(-c2ccc(S(=O)(=O)N3CCOCC3)cc2)cs1,2.6,1.7,59.1*,-4.0,-6.2
N/C(=N\OC(=O)c1cccc2ccccc12)c1cccc([N+](=O)[O-])c1,47.9,10.0,4.4,-4.1,55.2*
CC(c1ccc(NC(=O)OC(C)(C)C)cc1)c1cn(C)c2ccccc12 (centres undefined),.,.,.,6.5,.
N#Cc1c(-c2cccnc2)cc(-c2ccccc2)nc1N,3.1,8.9,+,-285.8,2.0
O=C(COC(=O)/C=C/c1ccc(F)cc1)NC1CCCC1,.,-3.9,2.9,2.9,-7.3
Cc1ccc(S(=O)(=O)Oc2cccc(/C=N/n3cnnc3)c2)cc1,-4.3,1.1,-0.9,-14.3,4.9
N#CCCN(C(=O)c1ccc2c(=O)n3c(nc2c1)CCCCC3)c1ccccc1,4.0,-3.0,2.1,6.8,15.0
Nc1nc2nc(-c3ccc(Cl)cc3)cc(C(F)(F)F)n2n1,-3.7,0.9,+,.,3.0
O=C(N/N=C/c1ccc([N+](=O)[O-])cc1)c1ccc2nc[nH]c2c1,-5.9,37.4*,-2.6,19.4,6.5
Cc1n[nH]c(=O)nc1N/N=C/c1ccc(O)c([N+](=O)[O-])c1,5.5,42.8*,0.2,-0.3,-3.7
CCc1ccc(CCNC(=O)OC2CC3CC2[C@H]2CCCCN2[C@H]3C)cc1 (some centres undefined),.,.,.,-4.8,.
O=C(NCc1cccc(C(F)(F)F)c1)c1ccc(=O)[nH]c1,-6.0,3.7,6.3,13.8,0.8
Cc1cc(Nc2cc(Cl)cc(Cl)c2)cc(=O)n1-c1cc(Cl)cc(Cl)c1,.,.,.,-6.4,.
COC(=O)[C@]12C[C@H](CC(=O)NCc3cccs3)C(=O)N(Cc3ccc4c(c3)OCO4)C1=C[C@H](C(C)(C)C)O[C@@H]2C,.,.,.,17.9,.
CCC(C)NC(=O)Cc1c(C)c2cc3c(cc2oc1=O)OC(C)(C)CC3 (centres undefined),-7.1,17.1,189.1*,-121.0,-5.6
SMILES,Mtb betalactam,GDH-TPI inh,Mtb FBA inh,CCHF vOTU inh,MazEF act
C(=C\c1ccco1)/C=N/n1cnnc1,-4.9,51.0*,-8.2,14.7,6.4
COc1cccc(-c2cc(=O)[nH][nH]2)c1,-2.6,7.5,-1.1,9.1,-1.2
COc1ccc(NC(=O)CSc2nc3sc4c(c3c(=O)n2-c2ccc(OC)cc2)CCN(C)C4)cc1,10.5,35.3*,1.8,-0.1,-19.3
O=C(CN1CCc2onc(-c3cccc(-n4cc(CO)nn4)c3)c2C1=O)N1CCOCC1,.,.,.,-6.0,.
CCC(C)(C(=O)Nc1ccc2c(c1)OCCO2)N(C(C)=O)c1ccc(C(N)=O)cc1 (centres undefined),?,31.8*,-1.3,-6.0,9.9
COc1cc(/C=C/C(=O)OCC(=O)NC2CCCCCCC2)ccc1O,65.3,33.0*,5.6,6.7,10.0
O=C(CCCSc1nc(-c2ccco2)cc(C(F)(F)F)n1)NCC1CCCO1 (centres undefined),31.9,32.9*,-0.3,-4.6,0.2
CC(=O)N1CCN(c2ccc(N=Cc3c(O)n(Cc4ccccc4)c(=O)[nH]c3=O)cc2)CC1,.,32.7*,-3.7,-3.4,77.2*
COc1cc(NC(=O)COc2ccccc2Cl)ccc1NC(=O)c1cccs1,-5.3,11.8,-1.4,-10.5,-29.9
Cc1nnc(NC(=O)c2oc3c(ccc4ccccc43)c2C)s1,1.5,32.2*,14.7,-4.5,3.7
CCOC(=O)c1c(-c2ccccc2)oc2ccc(OCC(=O)NNC(=O)CCC(=O)O)cc12,-1.9,7.6,122.3*,-74.7,2.9
O=C(OCC(=O)N1CCN(C(=O)COC(=O)c2ccccc2NCCO)CC1)c1ccccc1NCCO,.,8.0,161.7*,-173.4,1.1
COc1ccc(OC)c(C=NNC(=O)c2ccccc2NS(=O)(=O)c2cccs2)c1,-0.2,31.0*,12.8,3.5,-3.5
Nc1nc(Nc2ccc(Cl)cc2)n[nH]1,-4.7,1.4,1.8,0.6,5.2
COc1cccc(/C=N/NC(=O)CSCC(=O)Nc2ccccc2)c1O,.,6.7,0.2,-2.6,-13.9
COCCCn1c(=NC(C)=O)c(C#N)cc2c(=O)n3cccc(C)c3nc21,-7.4,-0.8,+,-91.9,-12.4
COc1ccc2cc3cc(C(=O)N4CCCCC4C)oc3nc2c1 (centres undefined),3.3,49.0*,40.4*,-11.8,-2.0
CN(C(=O)CCc1cn(C)c2ccccc12)c1ccc(Oc2cccnc2)cc1,.,.,.,-3.6,.
Cc1nc(NC(=O)/C=C/c2ccc(Cl)cc2Cl)sc1C(=O)N(C)C,-7.2,2.9,3.2,-4.2,78.6*
COc1ccc(-n2c(SCC(=O)Nc3nccs3)nc3sc4c(c3c2=O)CCN(C)C4)cc1,66.5,31.9*,3.3,5.7,5.6
Nc1ccc(NC(=O)NC2CCCCC2)cc1[N+](=O)[O-],4.2,-0.6,-8.4,12.5,-5.4
c1ccc(-c2nc(-c3ccco3)n3ccccc23)cc1,-3.4,13.0,4.7,-2.5,-252.6
CC1(C)Oc2ccc(C(=O)NC3CCCC3)cc2NC1=O,.,.,.,-5.8,.
C(=N\Nc1ccc2nncn2n1)/c1ccco1,-2.0,17.5,-0.1,2.1,-2.8
COc1ccc(S[C@]2(C(=O)N3CCN(C(C)=O)CC3)CC(=O)N[C@@H]2c2ccc(OC)cc2)cc1,.,.,.,-1.4,.
Cc1ccccc1C(=O)O/N=C(\N)c1cccc([N+](=O)[O-])c1,.,10.7,2.5,-11.1,-9.1

# Bioassay records: PubChem, several laboratories
